Records with an inconclusive call do not appear. Where a call stands in place of a potency, no number is given. The source made the active and inactive calls. Unless noted, the call rests on the fitted dose curve.
Tests used:
[1] = Nuclear factor erythroid 2-related factor 2/antioxidant responsive element (Nrf2/ARE) small molecule agonists: luciferase reporter gene qHTS assay in human keratinocytes (AID 1919969); further: nearly all actives have a fitted effect of over 35% in size; further: potency means the concentration at half of the fitted maximal effect
[2] = target: Gonadotropin-releasing hormone receptor (Homo sapiens) (UniProt P30968); assay: Human gonadotropin-releasing hormone receptor (GnRHR) small molecule agonists, calcium flux assay in GnRHR-HEK293 cells (AID 1920063); further: nearly all actives have a fitted effect of over 35% in size; further: potency means the concentration at half of the fitted maximal effect
Sequence of Gonadotropin-releasing hormone receptor (Homo sapiens) (P30968 whole entry, looked up): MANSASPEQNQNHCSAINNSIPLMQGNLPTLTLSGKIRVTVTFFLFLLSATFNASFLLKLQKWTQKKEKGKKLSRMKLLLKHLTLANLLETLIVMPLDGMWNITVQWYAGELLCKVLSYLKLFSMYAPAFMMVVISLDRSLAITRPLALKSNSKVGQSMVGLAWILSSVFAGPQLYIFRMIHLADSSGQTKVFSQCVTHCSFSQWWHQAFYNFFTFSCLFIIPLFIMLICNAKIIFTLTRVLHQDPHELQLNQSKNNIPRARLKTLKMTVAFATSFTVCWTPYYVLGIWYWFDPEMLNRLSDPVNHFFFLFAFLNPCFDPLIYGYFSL
Procedure, shortened: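 Intracellular calcium rise is the read-out: engineered human GnRHR HEK293 cells, dye-loaded, are exposed to DMSO-dissolved compounds and fluorescence at Ex/Em 480/540 is tracked for 3 min.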

[3] = target: KiSS-1 receptor (Homo sapiens) (UniProt Q969F8); assay: Human kisspeptin (KISS1R) small molecule agonists, calcium flux assay in KISS1R-HEK293 cells (AID 1920064; active means well fitted activation curve with a large enough effect in the repeat runs; further: potency means the concentration at half of the fitted maximal effect)
Sequence of KiSS-1 receptor (Homo sapiens) (Q969F8 whole entry, looked up): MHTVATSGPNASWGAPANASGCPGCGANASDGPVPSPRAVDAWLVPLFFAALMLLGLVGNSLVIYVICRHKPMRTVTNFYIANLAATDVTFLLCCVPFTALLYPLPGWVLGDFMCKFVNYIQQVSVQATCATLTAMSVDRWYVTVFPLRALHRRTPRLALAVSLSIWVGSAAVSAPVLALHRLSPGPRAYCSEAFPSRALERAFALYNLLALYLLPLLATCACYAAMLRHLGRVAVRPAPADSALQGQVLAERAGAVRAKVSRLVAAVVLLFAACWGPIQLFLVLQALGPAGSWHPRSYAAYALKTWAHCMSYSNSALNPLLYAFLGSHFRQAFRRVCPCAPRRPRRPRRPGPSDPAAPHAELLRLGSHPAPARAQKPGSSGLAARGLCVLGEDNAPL
Procedure, shortened: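 Concentration-response testing used 15 concentrations in triplicate on human KISS1R-expressing HEK293 cells. Calcium-dependent fluorescence (Ex/Em 480/540) was followed kinetically for 3 min after compound transfer.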

[4] = G protein-coupled receptor (GPCR) small molecule agonists, calcium flux assay: HEK293 wild type cell line counter screen (AID 1920065); further: potency means the concentration at half of the fitted maximal effect
Procedure, shortened: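 Fluorescence intensity signals activation. After overnight (18 h) culture and a 1 h calcium dye load at 37 C, compounds are added by pin tool and the plate read at 480/540 nm for 3 min in 1 s steps.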

[5] = p53 small molecule agonists, cell-based qHTS assay with human liver microsomes: qHTS cell viability counter screen (AID 1963579); further: nearly all actives have a fitted effect of over 45% in size; further: potency means the concentration at half of the fitted maximal effect
Procedure, shortened: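 Seed p53RE-bla cells at 4,000 per well; incubate 5 h at 37 C; add compound, human liver microsomes and NADPH; incubate 16 h at 37 C; add CellTiter-Glo; after 30 min at room temperature, read luminescence.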

[6] = target: 5-hydroxytryptamine receptor 2A (Homo sapiens) (UniProt P28223); assay: 5-hydroxytryptamine receptor 2A (HTR2A) small molecule antagonists, cell-based qHTS assay (AID 1963586); further: nearly all actives have a fitted effect of over 45% in size
Sequence of 5-hydroxytryptamine receptor 2A (Homo sapiens) (P28223 whole entry, looked up): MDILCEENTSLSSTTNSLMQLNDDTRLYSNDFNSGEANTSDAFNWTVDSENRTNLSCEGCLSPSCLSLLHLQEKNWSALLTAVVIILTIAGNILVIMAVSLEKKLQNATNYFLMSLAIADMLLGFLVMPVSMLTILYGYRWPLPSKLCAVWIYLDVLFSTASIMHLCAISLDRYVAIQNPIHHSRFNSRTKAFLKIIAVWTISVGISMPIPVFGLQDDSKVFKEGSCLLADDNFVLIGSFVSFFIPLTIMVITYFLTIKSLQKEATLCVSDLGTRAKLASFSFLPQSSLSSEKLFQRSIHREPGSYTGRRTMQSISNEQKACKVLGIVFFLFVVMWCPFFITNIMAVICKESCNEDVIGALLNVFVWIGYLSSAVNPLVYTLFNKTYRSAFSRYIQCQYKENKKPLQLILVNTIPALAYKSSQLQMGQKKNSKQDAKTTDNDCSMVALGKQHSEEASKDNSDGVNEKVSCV
Procedure, shortened: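 CHO cells stably expressing human HTR2A were plated for 18 h at 37 C, then loaded with calcium dye for 1 h. Compounds were preincubated 5 min at room temperature before DOI (4 nM solution) was added. Kinetic fluorescence was read for 3 min.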

[7] = target: 5-hydroxytryptamine receptor 2A (Homo sapiens) (UniProt P28223); assay: 5-hydroxytryptamine receptor 2A (HTR2A) small molecule agonists, cell-based qHTS assay (AID 1963587); further: nearly all actives have a fitted effect of over 30% in size; further: potency means the concentration at half of the fitted maximal effect
Procedure, shortened: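 CHO cells stably expressing human HTR2A, plated 18 h, loaded with calcium dye 1 h at 37 C. Agonist mode: compounds added and intracellular calcium fluorescence recorded kinetically for 2 min at 1 sec intervals.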

[8] = target: Muscarinic acetylcholine receptor M1 (Homo sapiens) (UniProt P11229); assay: Cholinergic receptor muscarinic 1 (CHRM1) small molecule antagonists, cell-based qHTS assay (AID 1963588); further: nearly all actives have a fitted effect of over 40% in size
Sequence of Muscarinic acetylcholine receptor M1 (Homo sapiens) (P11229 whole entry, looked up): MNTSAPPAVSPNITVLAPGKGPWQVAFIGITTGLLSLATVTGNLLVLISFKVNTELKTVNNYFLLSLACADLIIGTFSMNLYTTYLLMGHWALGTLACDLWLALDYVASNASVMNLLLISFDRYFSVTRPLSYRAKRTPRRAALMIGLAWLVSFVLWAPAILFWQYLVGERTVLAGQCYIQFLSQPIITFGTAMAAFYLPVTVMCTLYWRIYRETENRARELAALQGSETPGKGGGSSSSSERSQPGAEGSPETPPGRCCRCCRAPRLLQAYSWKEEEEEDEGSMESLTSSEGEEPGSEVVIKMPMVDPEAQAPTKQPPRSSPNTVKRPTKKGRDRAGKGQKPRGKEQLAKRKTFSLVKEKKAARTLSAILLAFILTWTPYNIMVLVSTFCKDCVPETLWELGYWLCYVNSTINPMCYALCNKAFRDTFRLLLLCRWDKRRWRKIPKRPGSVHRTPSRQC
Procedure, shortened: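 Compounds were tested at 15 concentrations in three independent runs. Dye-loaded CHRM1-CHO cells were exposed 5 min at room temperature before stimulation by acetylcholine added at 50nM. Intracellular calcium was read kinetically on FDSS for 3 min.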

[9] = target: Muscarinic acetylcholine receptor M1 (Homo sapiens) (UniProt P11229); assay: Cholinergic receptor muscarinic 1 (CHRM1) small molecule agonists, cell-based qHTS assay (AID 1963589); further: nearly all actives have a fitted effect of over 35% in size; further: potency means the concentration at half of the fitted maximal effect
Procedure, shortened: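 Fluorescent calcium dye reports M1 activation in stably transfected CHO cells. Compounds, 15 concentrations, added after 1 h dye loading at 37 C; kinetic reading at 1 sec intervals.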

[10] = cAMP Responsive Elements (CRE) small molecule agonists, cell-based qHTS assay (AID 1963590); further: potency means the concentration at half of the fitted maximal effect
Procedure, shortened: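 Compound exposure lasted 3 h at 37 C/5% CO2 in CRE-bla HEK 293T cells grown in assay medium with 10% dialyzed FBS and 25 mM HEPES. Reporter signal came from LiveBLAzer B/G FRET substrate, 2 h, room temperature.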

[11] = cAMP Responsive Elements (CRE) small molecule antagonists, cell-based qHTS assay (AID 1963591; active means well fitted inhibition curve with a large enough effect in the signal ratio in the repeat runs, not every such curve was filed as active; the % refers to the signal ratio)
Procedure, shortened: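 Stimulation used NKH477 at a final 0.25 uM for 3 h in compound-treated CRE-bla HEK293T cells, seeded 18 h beforehand. Reporter activity was measured with LiveBLAzer B/G FRET substrate after 2 h at room temperature.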

[12] = p53 small molecule agonists, cell-based qHTS assay with rat liver microsomes: qHTS cell viability counter screen (AID 1963580); further: nearly all actives have a fitted effect of over 45% in size
Procedure, shortened: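 Cytotoxicity counter screen: intracellular ATP measured by CellTiter-Glo luminescence in the same wells as the beta-lactamase reporter read, on HCT-116 p53RE-bla cells exposed 16 h at 37 C to compounds with rat liver microsomes and NADPH, each 0.5 mg/mL final.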

[13] = p53 small molecule agonists, cell-based qHTS assay: qHTS cell viability counter screen (AID 1963581); further: nearly all actives have a fitted effect of over 45% in size; further: potency means the concentration at half of the fitted maximal effect
Procedure, shortened: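 Luminescence from CellTiter-Glo, reflecting ATP content, serves as the cytotoxicity measure; it is taken after the 2 h reporter substrate step in HCT-116 p53RE-bla cells dosed for 16 h at 37 C.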

[14] = target: Beta-2 adrenergic receptor (Homo sapiens) (UniProt P07550); assay: Adrenergic beta2 receptor (ADRB2) small molecule antagonists, cell-based qHTS assay (AID 1963592); further: nearly all actives have a fitted effect of over 50% in size; further: potency means the concentration at half of the fitted maximal effect
Sequence of Beta-2 adrenergic receptor (Homo sapiens) (P07550 whole entry, looked up): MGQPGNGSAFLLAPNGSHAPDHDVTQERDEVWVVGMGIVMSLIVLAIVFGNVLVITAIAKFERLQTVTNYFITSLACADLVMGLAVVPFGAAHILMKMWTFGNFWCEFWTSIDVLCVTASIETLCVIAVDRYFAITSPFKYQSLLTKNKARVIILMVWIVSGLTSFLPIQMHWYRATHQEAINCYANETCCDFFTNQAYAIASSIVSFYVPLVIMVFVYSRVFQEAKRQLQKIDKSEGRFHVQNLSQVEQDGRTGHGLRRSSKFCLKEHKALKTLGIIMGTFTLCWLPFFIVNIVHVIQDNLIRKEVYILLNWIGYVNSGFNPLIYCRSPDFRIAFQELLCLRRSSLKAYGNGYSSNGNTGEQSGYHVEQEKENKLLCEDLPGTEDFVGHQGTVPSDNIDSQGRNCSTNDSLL
Procedure, shortened: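 Assay format: CHO-ADRB2 cells, 18-20hr seeding at 37C/5% CO2, then compound plus 1nM isoproterenol agonist mix for 0.5hr RT. Homogeneous time-resolved fluorescence cAMP detection after 1hr, expressed as 665/615 nm ratio.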

[15] = target: D(2) dopamine receptor (Homo sapiens) (UniProt P14416); assay: Dopamine D2 receptor (DRD2) small molecule agonists, cell-based qHTS assay (AID 1963594); further: nearly all actives have a fitted effect of over 35% in size; further: potency means the concentration at half of the fitted maximal effect
Sequence of D(2) dopamine receptor (Homo sapiens) (P14416 whole entry, looked up): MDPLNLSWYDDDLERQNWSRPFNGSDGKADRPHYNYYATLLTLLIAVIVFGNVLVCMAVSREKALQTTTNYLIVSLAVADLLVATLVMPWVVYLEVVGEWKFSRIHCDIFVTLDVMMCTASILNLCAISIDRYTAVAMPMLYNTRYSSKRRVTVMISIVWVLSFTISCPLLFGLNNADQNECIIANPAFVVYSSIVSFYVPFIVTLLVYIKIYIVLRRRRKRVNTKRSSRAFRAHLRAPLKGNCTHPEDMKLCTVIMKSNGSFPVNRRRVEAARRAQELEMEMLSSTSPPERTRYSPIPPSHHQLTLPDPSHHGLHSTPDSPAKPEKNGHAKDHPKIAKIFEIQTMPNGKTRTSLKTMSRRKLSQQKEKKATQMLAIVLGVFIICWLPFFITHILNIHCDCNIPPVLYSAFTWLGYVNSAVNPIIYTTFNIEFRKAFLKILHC
Procedure, shortened: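 HEK293 cells stably expressing human DRD2, pre-treated with PDE inhibitor Ro20-1724 (0.1 mM final) and compound 10 min at room temperature, then stimulated with NKH477 (200nM […]) for 30 min. cAMP read by HTRF (665/620 nm).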

[16] = target: D(2) dopamine receptor (Homo sapiens) (UniProt P14416); assay: Dopamine D2 receptor (DRD2) small molecule antagonists, cell-based qHTS assay (AID 1963595; active means well fitted inhibition curve with a large enough effect in the signal ratio in the repeat runs, with a control signal flat; the % refers to the signal ratio)
Procedure, shortened: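 Human DRD2 antagonist qHTS measuring cAMP by HTRF. The cells are exposed to compound for 10 min, then to NKH477 (200 nM) and quinpirole (12 nM) for 30 min at RT, with Ro20-1724 (0.1 mM) present throughout.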

[17] = p53 small molecule agonists, cell-based qHTS assay with human liver microsomes (AID 1963577)
Procedure, shortened: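 Cells carrying a p53-responsive bla reporter were rested 5 h (37 C, 5% CO2) before compound transfer. Human liver microsomes plus NADPH, 0.5 mg/mL final apiece, supplied metabolism during the 16 h 37 C exposure.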

[18] = p53 small molecule agonists, cell-based qHTS assay with rat liver microsomes (AID 1963578)
Procedure, shortened: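 Fluorescence from a beta-lactamase reporter under a p53 response element was measured after cells had been incubated 16 h at 37 C with test compound and rat liver microsomes plus NADPH (0.5 mg/mL final each).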

[19] = p53 small molecule agonists, cell-based qHTS assay (AID 1963582; active means well fitted activation curve with a large enough effect in the signal ratio in the repeat runs, not every such curve was filed as active; the % refers to the signal ratio; further: potency means the concentration at half of the fitted maximal effect)
Procedure, shortened: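 After plating, p53RE-bla cells sat 5 h in the incubator; compounds or DMSO vehicle were pinned in; a 16 h incubation at 37 C followed; FRET substrate was added and, 2 h later at RT, fluorescence was measured.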

[20] = target: Beta-2 adrenergic receptor (Homo sapiens) (UniProt P07550); assay: Adrenergic beta2 receptor (ADRB2) small molecule agonists, cell-based qHTS assay (AID 1963593);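 further: CHO cells stably overexpressing human ADRB2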
Procedure, shortened: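 CHO cells stably over-expressing ADRB2 were plated overnight at 37C, then dosed with compounds plus a stimulation mix containing 100uM IBMX and 25uM Ro-20-1724 for 0.5hr at room temperature. cAMP was measured by HTRF competition, 1hr.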

Compound	Potency [1]	Potency [2]	Potency [3]	Potency [4]	Potency [5]	Potency [6]	Potency [7]	Potency [8]	Potency [9]	Potency [10]	Potency [11]	Potency [12]	Potency [13]	Potency [14]	Potency [15]	Potency [16]	Potency [17]	Potency [18]	Potency [19]	Potency [20]
Cc1cc2nc3ccc(=[N+](C)C)cc-3sc2cc1N	2.37 µM (active)	inactive	inactive	inactive	11.2 µM (active)	inactive	inactive	inactive	inactive	inactive	inactive	–	–	–	–	–	–	–	–	–
COC(=O)C1=C(C)NC(COC(N)=O)=C(C(=O)OC(C)C)C1c1cccc(Cl)c1Cl (centres undefined)	inactive	inactive	inactive	–	inactive	inactive	inactive	inactive	inactive	–	inactive	inactive	inactive	inactive	inactive	inactive	–	–	–	–
O=C1OC2(c3ccccc31)c1ccc(O)c(Br)c1Oc1c2ccc(O)c1Br	inactive	13.8 µM (active)	7.76 µM (active)	19.5 µM (active)	–	inactive	–	inactive	–	–	–	inactive	inactive	68.6 µM (active)	15.4 µM (active)	–	–	–	–	–
C[n+]1c2cc(N)ccc2cc2ccc(N)cc21 (tested in a mixture with another compound)	6.68 µM (active)	16.9 µM (active)	21.3 µM (active)	16.9 µM (active)	inactive	inactive	19 µM (active)	inactive	19 µM (active)	–	–	–	inactive	–	–	–	–	–	–	–
S=c1[nH]c2ccccc2s1	21.7 µM (active)	inactive	inactive	inactive	–	inactive	inactive	–	inactive	48.6 µM (active)	–	inactive	–	–	–	–	–	–	–	–
CCc1c(C(=O)NN2CCCCC2)nn(-c2ccc(Cl)cc2Cl)c1-c1ccc(Br)cc1	inactive	inactive	inactive	–	40.8 µM (active)	inactive	inactive	–	inactive	–	inactive	–	36.3 µM (active)	inactive	–	inactive	inactive	inactive	–	–
Cc1cc(=O)oc2cc(N(C)C)ccc12	inactive	inactive	inactive	–	inactive	inactive	inactive	inactive	inactive	–	–	inactive	inactive	inactive	inactive	inactive	–	inactive	32.4 µM (active)	–
COC(=O)Nc1nc2ccc(C(=O)c3cccs3)cc2[nH]1	2.66 µM (active)	inactive	inactive	–	–	–	–	–	–	–	inactive	inactive	–	inactive	inactive	inactive	inactive	inactive	–	–
CC(=O)O[C@@]12CO[C@@H]1C[C@H](O)[C@@]1(C)C(=O)[C@H](O)C3=C(C)[C@@H](OC(=O)[C@H](O)[C@@H](NC(=O)OC(C)(C)C)c4ccccc4)C[C@@](O)([C@@H](OC(=O)c4ccccc4)[C@H]21)C3(C)C	inactive	inactive	inactive	inactive	–	–	–	–	–	–	–	–	–	–	inactive	inactive	–	–	–	–
CNc1ccc([N+](=O)[O-])cc1	inactive	inactive	inactive	–	inactive	inactive	inactive	inactive	inactive	inactive	inactive	inactive	inactive	inactive	inactive	inactive	–	–	–	inactive

Reference: PubChem BioAssay (Tox21)
